According to paper PMC5540273 (PLoS ONE, 2017):

system: STK35; conditions: concentration: 1 μM, replicates: in singlicate; n = 1
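Also: KINOMEscan kinase panel screen.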

`CCn1c(-c2nonc2N)nc2c(C#CC(C)(C)O)nc(OC[C@H](N)c3ccccc3)cc21` [GSK943949] was tested. Which “%Inh” value did it give?
Its value is 0%.

Which “%Inh” value does the source give for `Cc1cccc(NC(=O)Nc2ccc(Oc3ncnc4ccn(C)c34)cc2)c1` here?
Its value is 0%.

Which “%Inh” value does the source give for `O=C(Nc1cccc(Oc2ccc3nc(NC(=O)C4CC4)cn3n2)c1)c1ccccc1C(F)(F)F` here?
The value was 3%.

With `O=C(Nc1ccccc1F)NC1CCN(c2ccnc(Nc3ccc(F)cc3)n2)CC1` [GSK1379800] as the compound, how does the “%Inh” value read?
Its value is 0%.

`NCCCC(NC(=O)c1cc(Br)c(-c2ccnc3[nH]ccc23)s1)c1ccccc1.O=C(O)C(F)(F)F.O=C(O)C(F)(F)F` (stereo not shown) [GSK1287544] was tested. Which “%Inh” value did it give?
Its value is 0%.

How did the “%Inh” value turn out when `COc1cccc(C(=O)Nc2cccc(Oc3ccc4nc(NC(=O)C5CC5)cn4n3)c2)c1` was run?
Its value is 0%.

For `COC(=O)Nc1nc2cc(Oc3ccc(NC(=O)Nc4cc(C(F)(F)F)ccc4F)cn3)ccc2[nH]1.Cl.Cl` [GW681170], which “%Inh” value is on record?
Its value is 0%.

How did the “%Inh” value turn out when `Cc1ccc(C(=O)Nc2ccc(Nc3ccnc4cc(-c5nccs5)ccc34)cc2O)cc1.Cl` [GW494702] was run?
Its value is 0%.

Which “%Inh” value does the source give for `CCc1ccc(-c2ccc3c(c2)-c2c(cnn2C)S(=O)(=O)N3C)cc1` here?
Its value is 2%.

How did the “%Inh” value turn out when `CN(C)S(=O)(=O)c1cc(-c2ccc3nccc(-c4cccc(S(N)(=O)=O)c4)c3c2)cnc1N` [GSK1669921] was run?
The value was 8%.

How did the “%Inh” value turn out when `COc1cccc(NC(=O)NC2CCN(c3ccnc(Nc4cc(OC)c(OC)c(OC)c4)n3)C2)c1` (stereo not shown) [GSK1379763] was run?
The value was 3%.

How did the “%Inh” value turn out when `O=c1[nH]cc(-c2ccc(N3CCOCC3)cc2)c2sc(-c3cn[nH]c3)cc12` [GSK2276055] was run?
The value was 0%.

`COc1cc(Nc2nccc(N3CCC(NC(=O)Nc4cccc(C(C)=O)c4)C3)n2)cc(OC)c1OC` (stereo not shown) [GSK1379753] was tested. Which “%Inh” value did it give?
Its value is 0%.

Which “%Inh” value does the source give for `CN1CCN(CCCNc2nccc(-c3c(-c4ccc(F)cc4)nn4cc(C(F)(F)F)ccc34)n2)CC1` [GW621581] here?
Its value is 60%.

Which “%Inh” value does the source give for `c1ccc(-c2cnc3nccnn23)cc1` [AH20685] here?
The value was 0%.

Which “%Inh” value does the source give for `Cc1ccc(C(=O)N2CC[C@@H](O)C2)cc1-n1c(C)cc(OCc2ccc(F)cc2F)c(Br)c1=O` here?
The value was 0%.

How did the “%Inh” value turn out when `C[C@@H](Oc1cc(-n2cnc3cc(-c4ccnc(NCCS(C)(=O)=O)c4)ccc32)sc1C(N)=O)c1ccccc1Cl` [GSK907232] was run?
The value was 15%.

With `Cl.c1ccc(-c2ccc3c(Nc4ccc5[nH]ncc5c4)ccnc3c2)nc1` [GW440137] as the compound, how does the “%Inh” value read?
Its value is 0%.

`Oc1cc(Nc2ccnc3cc(I)ccc23)ccc1F` [GW552771] was tested. Which “%Inh” value did it give?
Its value is 5%.

Which “%Inh” value does the source give for `Nc1n[nH]c2cnc(-c3ccccc3)cc12` [SB-642124] here?
Its value is 0%.

For `COc1cc(Nc2nccc(N3CCC(NC(=O)c4cc5ccccc5s4)C3)n2)cc(OC)c1OC` (stereo not shown) [GSK1379760], which “%Inh” value is on record?
Its value is 9%.

Which “%Inh” value does the source give for `C[C@@H]1CC[C@@H](C(=O)Nc2ccccc2)CN1c1cc(-c2ccc3c(N)n[nH]c3c2)nc(N)n1` [GSK2286062] here?
The value was 0%.

With `Nc1ncc(-c2cccnc2)c2scc(-c3ccc4c(c3)CCN4C(=O)Cc3ccccc3)c12` [GSK683281] as the compound, how does the “%Inh” value read?
The value was 0%.

How did the “%Inh” value turn out when `Cc1ccc(F)c(C(=O)Nc2cccc(-c3nn4ccccc4c3-c3ccnc(Nc4cccc(F)c4)n3)c2)c1F` [GSK361061] was run?
Its value is 33%.

`O=C(Nc1cccc(-c2nn3ncccc3c2-c2ccnc(Nc3ccccc3)n2)c1)c1c(F)cccc1F` [GSK198271] was tested. Which “%Inh” value did it give?
The value was 79%.

Which “%Inh” value does the source give for `CC(C)c1nc(-c2cccc(NS(=O)(=O)c3c(F)cccc3F)c2F)c(-c2ccnc(Nc3ccc(N4CCOCC4)nc3)n2)s1` [GSK2008607] here?
The value was 36%.

`COc1cc(Nc2ncc3c(C)nc(-c4cc5ccccc5[nH]4)n3n2)cc(OC)c1OC` [GW869516] was tested. Which “%Inh” value did it give?
The value was 0%.

With `COCCOCCOc1cc2ncc3c4ccc(C#N)cc4[nH]c3c2cc1OC` as the compound, how does the “%Inh” value read?
Its value is 18%.

How did the “%Inh” value turn out when `O=C(O)C(F)(F)F.O=C(O)C(F)(F)F.O=c1[nH]ccc2nc(N[C@@H]3CCCNC3)nc(Nc3ccc(S(=O)(=O)N4CCOCC4)cc3)c12` [GSK2177277] was run?
The value was 98%.

Which “%Inh” value does the source give for `Cc1cccc(Nc2nc(N[C@H]3CCNC3)ncc2C(N)=O)c1.Cl` [GSK2197149] here?
The value was 1%.

For `COc1cc(Nc2nccc(-c3c(-c4cccc(NC(=O)c5c(F)cccc5F)c4)nn4ncccc34)n2)cc(OC)c1OC` [GSK327238], which “%Inh” value is on record?
The value was 96.9%.

With `O=C(Nc1n[nH]c2cc(-c3ccoc3)ccc12)C1CC1` [SB-738481] as the compound, how does the “%Inh” value read?
Its value is 5%.

`O=C(Nc1cccc(-c2nn3ccccc3c2-c2ccnc(Nc3cccc(C(F)(F)F)c3)n2)c1)c1c(F)cccc1F` [GSK292658] was tested. Which “%Inh” value did it give?
Its value is 20%.

`COC(=O)Nc1nc2ccc(Oc3ccc(NC(=O)Nc4cc(C(F)(F)F)ccc4F)cc3)cc2n1C.Cl` [GW692089] was tested. Which “%Inh” value did it give?
Its value is 0%.

Which “%Inh” value does the source give for `Fc1ccc(-c2ncn(C3CCNCC3)c2-c2ccnc(Oc3ccc(-c4ccccc4)cc3)n2)cc1` [SB-245391] here?
Its value is 0%.

For `COc1cc(Nc2nccc(-c3c(-c4cccc(NC(=O)c5c(F)cccc5F)c4)nn4ccccc34)n2)cc(OC)c1OC` [GSK323521], which “%Inh” value is on record?
The value was 0%.

For `O=C(Nc1cccc(-c2nn3ccccc3c2-c2ccnc(Nc3cccc(F)c3)n2)c1)c1c(F)ccc(F)c1Cl` [GSK357952], which “%Inh” value is on record?
Its value is 27%.
